Laboratory results reported in PubChem BioAssay.

Biological target: NADPH oxidase 2 (Homo sapiens) (UniProt P04839)
Assay: compounds shifting NOX2 Amplex Red fluorescence – cell-based, HEK293-NOX2, PMA-stimulated, NOX inhibitor project, primary screen (AID 1159); note: test concentration not given here
Conditions: 45 min, higher = more signal, called active from +8 up or from −8 down

Chain of NADPH oxidase 2 (Homo sapiens) (P04839 whole entry, looked up): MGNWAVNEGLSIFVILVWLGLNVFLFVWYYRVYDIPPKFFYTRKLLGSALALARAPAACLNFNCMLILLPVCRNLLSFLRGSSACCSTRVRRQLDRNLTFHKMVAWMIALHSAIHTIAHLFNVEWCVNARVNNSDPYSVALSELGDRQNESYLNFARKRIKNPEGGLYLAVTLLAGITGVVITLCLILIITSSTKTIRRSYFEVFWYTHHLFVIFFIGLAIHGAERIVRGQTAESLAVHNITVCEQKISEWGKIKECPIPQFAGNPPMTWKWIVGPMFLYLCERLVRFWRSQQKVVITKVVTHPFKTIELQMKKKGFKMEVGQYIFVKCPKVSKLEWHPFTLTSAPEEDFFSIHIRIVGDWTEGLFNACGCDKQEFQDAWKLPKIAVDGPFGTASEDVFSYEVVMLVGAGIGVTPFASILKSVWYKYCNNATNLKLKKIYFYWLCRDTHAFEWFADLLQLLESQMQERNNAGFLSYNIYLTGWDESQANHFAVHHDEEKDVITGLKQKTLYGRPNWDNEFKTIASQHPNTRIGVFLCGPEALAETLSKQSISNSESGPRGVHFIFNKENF

z-score, inactive:
COC(=O)C(CC#Cc1ccc2c(c1)[C@]1(C(=O)N2)[C@H](C(N)=O)[C@H]2C(=O)O[C@H](c3ccccc3)[C@H](c3ccccc3)N2[C@@H]1c1ccccc1OCCO)C(=O)OC 1.9
O=C1OC[C@@H](c2ccccc2)n2cc(/C=C/c3ccccc3)cc21 0.0419
CN1C(=O)C2C(C1=O)C1C=C(CCCO)C2C(C2CC2)N1C (centres undefined) -0.0367
COC(=O)[C@@]1(Cc2ccc(F)cc2)[C@H]2c3cc(C(=O)N(C)C)n(Cc4cccc5ccccc45)c3C[C@H]2CN1C(=O)c1ccccc1 0.105
C[N+](C)(C)CCCC[C@@H]1NC(=O)[C@H]2C[C@@H](C(=O)O)[C@@H](c3ccc(O)cc3)N2C1=O -1.77
C=CCN1C(=O)[C@]2(O[C@H](CCO)[C@@H]([Si](C)(C)c3ccc(OC)cc3)[C@@H]2C)c2cc(N3C(=O)c4ccccc4Oc4ccccc43)ccc21 0.0876
COc1cc2c(cc1OC)CN(C(=O)[C@@H]1[C@H]3C(=O)O[C@H](c4ccccc4)[C@H](c4ccccc4)N3[C@H](c3ccc(O)cc3)[C@@]13C(=O)Nc1ccc(C#CC4=CCCCC4)cc13)CC2 1.36
COc1ccc([Si](C)(C)[C@@H]2[C@@H](CC(=O)N3CCC[C@H]3CO)O[C@]3(C(=O)N(Cc4cccc(N5C(=O)c6cccc7cccc5c67)c4)c4ccccc43)[C@H]2C)cc1 2.72
O=C1O[C@@H](c2ccccc2)[C@@H](c2ccccc2)N2[C@@H](c3ccccc3OCCO)[C@]3(C(=O)Nc4ccc(C#CC5(O)CCCCCC5)cc43)[C@@H](C(=O)N3CCCCCCC3)[C@H]12 -0.21
COc1ccc(NN2C(C(O)c3ccccc3)C=CC3C(=O)N(C4CCCCC4)C(=O)C32)cc1 (centres undefined) -2.76
COC(=O)[C@@]1(Cc2ccc(F)cc2)[C@H]2c3cc(C(=O)N4CCCC4)n(C[C@H](O)CO)c3C[C@H]2CN1C(=O)c1ccccc1 0.709

Biological target: NADPH oxidase 4 (Homo sapiens) (UniProt Q9NPH5)
Sequence (Q9NPH5 whole entry, looked up): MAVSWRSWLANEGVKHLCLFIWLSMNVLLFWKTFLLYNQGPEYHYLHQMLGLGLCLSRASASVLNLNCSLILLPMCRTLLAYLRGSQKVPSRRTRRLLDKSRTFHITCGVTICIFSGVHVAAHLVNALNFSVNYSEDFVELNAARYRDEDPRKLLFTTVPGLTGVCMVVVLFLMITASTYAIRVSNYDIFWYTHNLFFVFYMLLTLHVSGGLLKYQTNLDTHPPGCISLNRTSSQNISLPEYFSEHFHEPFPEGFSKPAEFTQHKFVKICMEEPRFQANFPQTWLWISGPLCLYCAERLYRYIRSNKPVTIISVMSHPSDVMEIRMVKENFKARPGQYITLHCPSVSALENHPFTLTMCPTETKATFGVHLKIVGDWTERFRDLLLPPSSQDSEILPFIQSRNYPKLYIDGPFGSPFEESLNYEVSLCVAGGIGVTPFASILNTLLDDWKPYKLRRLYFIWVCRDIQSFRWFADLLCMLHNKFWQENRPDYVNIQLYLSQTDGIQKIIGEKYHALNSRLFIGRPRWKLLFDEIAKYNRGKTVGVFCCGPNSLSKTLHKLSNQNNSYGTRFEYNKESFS
Assay: compounds shifting NOX4 Amplex Red fluorescence – cell-based, HEK293-NOX4, tetracycline-induced, NOX inhibitor project, primary screen (AID 1160)
Conditions: HEK293-NOX4, Amplex Red H2O2 fluorescence, 45 min; higher = more signal, called active from +8 up or from −8 down

z-score, inactive:
CC1CC/C=C\[C@H]2OC34C=CCN(C(C)C)C(=O)[C@H]3N(C(C)CO)C(=O)[C@@H]4C2C(=O)O1 (some centres undefined) -0.381
[N-]=[N+]=NCc1ccccc1C[C@]1(C(=O)N2CCCCC2)COC(c2ccc(OCCCO)cc2)=N1 0.0299
O=C1NC(=O)C2C1C=CC(C(O)c1ccc(F)cc1)N2Nc1ccc(Cl)cc1Cl (centres undefined) -5.68
O=C(NCC(F)(F)F)[C@@H]1c2ccccc2C(=O)N(Cc2cc(C(F)(F)F)cc(C(F)(F)F)c2)[C@H]1c1ccc(CO)cc1 0.746
C=CCNC(=O)[C@H]1[C@@H]2C(=O)O[C@@H](c3ccccc3)[C@@H](c3ccccc3)N2[C@@H](c2ccc(O)cc2)[C@]12C(=O)N(C(=O)OCCOC)c1ccc(C#Cc3ccc(OC)cc3)cc12 0.725
COCCOC(=O)N1C(=O)[C@@]2(c3cc(C#CCNC(N)=O)ccc31)[C@H](C(N)=O)[C@H]1C(=O)O[C@H](c3ccccc3)[C@H](c3ccccc3)N1[C@@H]2c1ccc(O)cc1 -0.181
CC(C)(C)OC(=O)CC[C@@]1(C(N)=O)N=C(c2ccc(OCCCO)cc2)O[C@@H]1c1ccccc1CN=[N+]=[N-] 1.09
COC(=O)[C@@]1(Cc2ccc(F)cc2)[C@H]2c3cc(C(=O)N(C)C)n(CCF)c3C[C@H]2CN1C(=O)c1ccccc1 0.864
COc1ccc(C(=O)Nc2cccc(CN3C(=O)[C@]4(O[C@H](CC(=O)N(CCO)Cc5ccccc5)[C@@H]([Si](C)(C)c5ccc(OC)cc5)[C@@H]4C)c4ccccc43)c2)cc1 0.871
[N-]=[N+]=NCc1ccccc1C[C@@]1(C(=O)NCCN2CCOCC2)N=C(c2ccc(OCCCO)cc2)O[C@@H]1c1ccccc1 0.731
COC(=O)C1(CC(C)C)C=C2C(=C(C)C(=O)C2C)CN1 (centres undefined) -1.51
COC(=O)C(CC#Cc1ccc2c(c1)[C@]1(C(=O)N2)[C@H](c2ccc(OCCO)cc2)N2[C@H](c3ccccc3)[C@H](c3ccccc3)OC(=O)[C@H]2[C@@H]1C(N)=O)C(=O)OC 0.784
CCCN1C(=O)[C@@]2(c3ccc([N+](=O)[O-])cc3)CC(=O)N(C3CCCCC3)[C@@H]2c2ccc(CO)cc21 -0.281
